Experimental findings from PubChem BioAssay (NCATS) are described below.

Where “and” joins values, the source holds several entries; their conditions need not be identical. Identical values can stand only once. A number with no mark means an inactive call. Results filed as inconclusive are left out. Calls of active or inactive are those of the source. The call rests on the fitted dose curve; in most records, active means well fitted curve in the direction sought with a large enough effect; inconclusive means small, poorly fitted or top-dose-only effect, or another doubt; inactive means no such curve, though single readings can be large; an effect the other way counts as inactive or inconclusive.

A short description of assay [1]: HPAF-II 24hr Apoptosis Induction qHTS against the NCATS CANVASS Library (AID 1347356). Further: 0% is about no effect. The method, boiled down:
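Luminescent caspase-3/7 signal (DEVD substrate, Caspase-Glo) served as read-out, taken 15 min after reagent addition to HPAF-II cells exposed 24 h to compounds.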
On the technique in general: In qHTS, concentration-response curves come from the screen itself.

Assay [2] can be described thus: HEK293 18hr Apoptosis Induction qHTS against the NCATS CANVASS Library (AID 1347357). Further: 0% is about no effect. An outline of the steps:
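HEK293 cells (500/well, DMEM + 10% FBS) treated with an 11-point series for 18 h at 37 degrees C. Caspase-3/7 activity read by Caspase-Glo luminescence after 15 min at room temperature.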

Assay [3] is described as follows: HEK293 24hr Apoptosis Induction qHTS against the NCATS CANVASS Library (AID 1347359). Further: 0% is about no effect. An outline of the steps:
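HEK293 cells (500/well, DMEM + 10% FBS) were exposed to compounds in an 11-point series for 24 hours at 37 degrees C, then caspase-3/7 activity was read by Caspase-Glo DEVD luciferase luminescence after 15 min.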

Assay [4] can be described thus: HPAF-II 18hr Apoptosis Induction qHTS against the NCATS CANVASS Library (AID 1347360). Further: 0% is about no effect. The method, boiled down:
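HPAF-II cells at 500/well were exposed for 18 h at 37 C to an 11-point compound series. Caspase-3/7 activity was read by Caspase-Glo luminescence after 15 min at RT.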

Assay [5] addresses Luciferin 4-monooxygenase (Photinus pyralis) (UniProt P08659). Description: Firefly luciferase counterscreen qHTS: Assay Interference Panel against the NCATS CANVASS Library (AID 1347363). Further: 0% is about no effect. An outline of the steps: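 Purified P. pyralis luciferase was added to compounds (11-point series) preincubated 15 min at room temperature with substrate containing 0.013 mM D-luciferin and 0.013 mM ATP; luminescence was read after 5 min.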
A general note: The purpose of a counterscreen is to sort out artefacts and off-target activity.

A short description of assay [6]: qHTS for ATAD5 Agonist screened against the NCATS CANVASS Library (AID 1347367).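 Further: luciferase reporter driven by ATAD5 which rises upon DNA damage; 0% is about no effect.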 The method, boiled down:
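Luciferase reporter under ATAD5 control, stably integrated in HEK293T cells (2000/well). Compounds (11 points) incubated 16 h at 37C; viability read first by CellTiter-Fluor, then luminescence reporting ATAD5 activation. MMS positive control.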

The nature of assay [7]: MCF7 Cancer Cell Toxicity qHTS against the NCATS CANVASS Library (AID 1347369). The method, boiled down:
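MCF7 cells (500/well) were exposed 72 h at 37 °C to compounds in an 11-point series. Viability was read as ATP content by CellTiterGlo luminescence.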

For assay [8], the target named is Nuclear receptor subfamily 1 group I member 3 (Homo sapiens) (UniProt Q14994). The assay can be described thus: qHTS for Constitutive Androstane Receptor (CAR) Antagonist screened against the NCATS CANVASS Library (AID 1347372).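 Further: cells stimulated with 50 nM CITCO agonist so inhibition reflects antagonism; on the % scale 0 is the no-effect control and ±100 the full control effect.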 The method, boiled down:
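HepG2 cells stably carrying hCAR and a CYP2B6-2.2kb luciferase reporter were exposed to compounds plus 50 nM CITCO for 24hr at 37C. CAR activity was read by ONE-Glo luminescence, with viability measured first by CellTiter-Fluor.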

The nature of assay [9]: 10-beta competent E. coli microbial cell viability qHTS against the NCATS CANVASS Library (AID 1347376). Further: 0% is about no effect. An outline of the steps:
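E. coli 10-beta, 0.2 OD; cpds 11-pt; o/n 37C, 5% CO2; BacTiter-Glo 20 min RT; luminescence (ATP) = viable cells. Daunomycin ctrl.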

Assay [10] is described as follows: qHTS for H2AX Agonists against the NCATS CANVASS Library (AID 1347378). Further: 0% is about no effect. The method, boiled down:
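CHO-K1 cells (1000/well, overnight at 37C) exposed to compounds at several concentrations for 3 hr at 37C, 0.76% DMSO final. Lysates read by TR-FRET (phospho-H2AX S139 Eu-cryptate antibody / H2AX-d2 antibody) after 24 hr at room temperature; 665/615 nm ratio.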

Assay [11] is described as follows: Inflammasome Signaling qHTS Counterscreen: IL-1-beta AlphaLISA counterscreen against the NCATS CANVASS Library (AID 1347381).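 Further: cell-free check with purified IL-1β in medium and no THP-1 cells; 0% is about no effect.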 The method, boiled down:
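Cell-free interference check: compounds added to medium spiked with 4 pg purified IL-1β. Anti-IL-1β acceptor beads (6 ug/mL) with 0.6 nM biotinylated antibody added for 1 h at RT, then streptavidin donor beads (24 ug/mL) for 30 min in the dark. AlphaLISA read at 680/615 nm.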

Assay [12] in a line: Cytotoxicity qHTS for assessment of Hepg2 cells membrane integrity screened against the NCATS CANVASS Library (AID 1347387). An outline of the steps:
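qHTS, 11-pt conc. series, 0.59 nM - 46 uM final; HepG2 2000 cells/well, overnight attachment; 5 hr compound exposure 37C/5% CO2; CytoTox-ONE, 10 min RT; fluorescence ex560/em590 = LDH from damaged membranes.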

Assay [13] concerns the target Nuclear receptor subfamily 1 group I member 3 (Homo sapiens) (UniProt Q14994). Description: qHTS for Constitutive Androstane Receptor (CAR) Agonist screened against the NCATS CANVASS Library (AID 1347373).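 Further: every well also contained 1.5 µM PK11195 alongside the test compound; 0% is about no effect.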 The method, boiled down: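 HepG2-hCAR-CYP2B6 cells, 2500/well, attached 4hr; cpd + PK11195 1.5uM final; 24hr 37C 5% CO2. CellTiter-Fluor viability read, then ONE-Glo luminescence for CAR activation.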

Assay [14] in a line: qHTS to identify inhibitors of the type 1 interferon - major histocompatibility complex class I in skeletal muscle: primary screen against the NCATS Mechanism Interrogation Plate v5.0 (MIPE) Libary (AID 1347411).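 Further: plate controls were vehicle for no effect and reference inhibitor for full effect; nearly all actives have a fitted effect of over 65% in size.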 The method, boiled down:
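Luminescence from HiBiT-tagged endogenous HLA-B*08:01 served as the MHC class I read-out. CRISPR-engineered C25cl48 human myoblasts received 4.0 ng/ml IFN-beta plus compound for 24 hrs, with an 11-point, 1:3 series topping at 46 uM final.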

Assay [15] can be described thus: Primary qHTS for inhibitors of nuclear receptor binding SET domain protein 2 (NSD2) in an isogenic RCH-ACV NSD2 p.E1099K mutant (9B) (AID 1645876). Further: potency means the concentration at half of the fitted maximal effect; nearly all actives have a fitted effect of over 70% in size.
A short description of assay [16]: Primary qHTS for inhibitors of nuclear receptor binding SET domain protein 2 (NSD2) in an RCH-ACV wild type WT cells (2C) (AID 1645877). Further: potency means the concentration at half of the fitted maximal effect; nearly all actives have a fitted effect of over 70% in size.
In assay [17] the target is Glutathione peroxidase 1 (Homo sapiens) (UniProt P07203). The assay can be described thus: Primary qHTS Assay for Inhibitors of Recombinant Selenoprotein Glutathione Peroxidase 1 (GPX1) (AID 1845191). Further: nearly all actives have a fitted effect of over 65% in size. The method, boiled down: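 Recombinant GPX1 (10 nM final) was preincubated with compound for 30 min at room temperature, then reacted with 1 mM GSH, 0.5 mM CHP, 0.5 mM NADPH and 100 nM glutathione reductase; NADPH fluorescence (340/450 nm) was read at 0 and 15 min.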
Sequence of Glutathione peroxidase 1 (Homo sapiens) (P07203 whole entry, looked up): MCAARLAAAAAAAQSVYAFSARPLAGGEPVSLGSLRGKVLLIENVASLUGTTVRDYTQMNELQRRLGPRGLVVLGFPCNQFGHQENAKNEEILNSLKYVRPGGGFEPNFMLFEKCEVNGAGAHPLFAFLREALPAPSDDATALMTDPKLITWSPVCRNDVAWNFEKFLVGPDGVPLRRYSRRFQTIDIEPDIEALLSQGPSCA

Assay [18] concerns the target Phospholipid hydroperoxide glutathione peroxidase GPX4 (Homo sapiens) (UniProt P36969). The assay can be described thus: Primary qHTS Assay for Inhibitors of Recombinant Selenoprotein Glutathione Peroxidase 4 (GPX4) (AID 1845192). Further: potency means the concentration at half of the fitted maximal effect; nearly all actives have a fitted effect of over 65% in size. Conditions: outcome: dose series up to 50 µM unless noted. The method, boiled down:
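GR-coupled readout: 100 nM GR, 1 mM GSH, 0.5 mM NADPH; NADPH fluorescence (ex 340/em 450 nm) read at t=0 and after 15 min RT. GPX4 200 nM, preincubated 30 min with compound; substrate 0.5 mM CHP.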

Assay [19] is described as follows: qHTS assay to identify inhibitors of the type 1 interferon - major histocompatibility complex class I in skeletal muscle: Counter screen cell viability and HiBit confirmation (AID 1347412). Further: on the % scale 0 is the no-effect control and ±100 the full control effect; nearly all actives have a fitted effect of over 60% in size. The conditions noted are these: iHSKM muscle cells + IFN-b, HiBiT or CellTiter-Glo, 24 h, at 45.9 µM (top of the series). An outline of the steps:
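CRISPR HLA-B*08:01-HiBit immortalized human myoblasts (C25cl48) stimulated with 4 ng/ml IFN-beta and compounds (12-point 1:3, top 46 uM final) for 24 h at 37 C. Duplicate plates read by HiBit lytic luminescence or CellTiter Glo ATP.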

Sequence of Nuclear receptor subfamily 1 group I member 3 (Homo sapiens) (Q14994 whole entry, looked up): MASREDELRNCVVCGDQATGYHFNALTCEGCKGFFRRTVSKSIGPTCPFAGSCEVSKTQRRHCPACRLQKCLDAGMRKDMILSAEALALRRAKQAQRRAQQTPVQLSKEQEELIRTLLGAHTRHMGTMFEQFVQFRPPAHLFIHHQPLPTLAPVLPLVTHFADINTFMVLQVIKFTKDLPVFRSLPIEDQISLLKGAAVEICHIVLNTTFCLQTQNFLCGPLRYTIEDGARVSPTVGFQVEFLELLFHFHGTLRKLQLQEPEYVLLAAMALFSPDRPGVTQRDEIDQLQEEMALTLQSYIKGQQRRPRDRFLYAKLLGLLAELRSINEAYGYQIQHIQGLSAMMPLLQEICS
Sequence of Luciferin 4-monooxygenase (Photinus pyralis) (P08659 whole entry, looked up): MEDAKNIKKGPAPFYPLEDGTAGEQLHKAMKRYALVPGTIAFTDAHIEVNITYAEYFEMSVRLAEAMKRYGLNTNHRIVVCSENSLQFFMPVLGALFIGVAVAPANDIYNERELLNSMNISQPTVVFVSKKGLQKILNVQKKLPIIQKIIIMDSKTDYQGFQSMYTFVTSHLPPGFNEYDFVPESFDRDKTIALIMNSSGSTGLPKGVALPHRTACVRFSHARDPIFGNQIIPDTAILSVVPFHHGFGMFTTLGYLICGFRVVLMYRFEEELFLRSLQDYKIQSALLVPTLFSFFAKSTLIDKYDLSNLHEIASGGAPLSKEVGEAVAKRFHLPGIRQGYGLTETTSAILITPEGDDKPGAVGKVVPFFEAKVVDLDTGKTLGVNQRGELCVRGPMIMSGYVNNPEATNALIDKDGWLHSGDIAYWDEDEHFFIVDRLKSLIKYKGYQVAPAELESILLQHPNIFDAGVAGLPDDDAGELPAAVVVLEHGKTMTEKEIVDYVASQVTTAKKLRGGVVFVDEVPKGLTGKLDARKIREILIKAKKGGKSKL
Sequence of Phospholipid hydroperoxide glutathione peroxidase GPX4 (Homo sapiens) (P36969 whole entry, looked up): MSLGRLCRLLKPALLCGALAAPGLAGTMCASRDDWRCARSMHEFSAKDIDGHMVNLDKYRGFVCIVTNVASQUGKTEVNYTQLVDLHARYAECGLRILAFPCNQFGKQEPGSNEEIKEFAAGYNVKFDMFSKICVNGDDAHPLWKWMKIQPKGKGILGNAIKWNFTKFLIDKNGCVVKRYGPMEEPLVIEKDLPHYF

Turning to `CC1=C(C)C(=O)OC(C(C)C2(O)CCC3C4C5OC5C5(O)CC=CC(=O)C5(C)C4CCC32C)C1` (stereo unspecified), the compound was called inactive in assay [1], in [9], in assay [11] and in assay [12]. For the same compound, the Potency entry in assay [2], in assay [3], in [4], in assay [5], in [6] and in assay [7] was “inactive” throughout. The Potency result in assay [8] and in assay [10] was “inactive” in each case.
For `C[C@H](CCC(O)C(C)(O)CO)[C@@]1(O)CC[C@@]2(C)C3=C(CC[C@@]21C)[C@@]1(C)CCC(OC(=O)CCC(=O)O)C(C)(C)[C@@H]1CC3` (stereo partly specified), the outcome in assay [1], in assay [9], in [11] and in assay [12] was inactive. Further, the Potency result in [2], in assay [3], in assay [4], in [5], in assay [6] and in assay [7] was “inactive” in each case. The Potency result in [8] and in assay [13] was “inactive” in each case.
Regarding `Cc1cc(C)c(CNC(=O)c2cc(-c3ccc(N4CCN(C)CC4)nc3)cc3c2c(C)cn3C(C)C)c(=O)[nH]1`, the Potency result in assay [14] and in assay [17] was “inactive” in each case. In addition, the Potency in assay [15] was 16.6 µM (active) and 18.6 µM (active); in assay [16] it was 20.9 µM (active); in [18], 12.8 µM (active). Moreover, the activity change, negative = inhibition is 0.953% in assay [19] (HiBiT) and -10.1% in assay [19] (Viability).
For the compound `COc1ccc([C@@H]2c3cc4c(cc3C(=O)[C@H](C)C2C)OCO4)cc1OC` (stereo partly specified), the compound was called inactive in assay [1], in assay [9], in assay [11] and in [12]. For the same compound, the Potency entry in [2], in assay [3], in assay [4], in assay [5], in [6] and in assay [7] was “inactive” in each case. Moreover, the Potency result in assay [8], in [13] and in assay [10] was “inactive” in each case.
For the compound `COc1ccc([C@@H]2c3cc4c(cc3C[C@H](C)C2C)OCO4)cc1OC` (stereo partly specified), the call in [1], in assay [9], in [11] and in assay [12] was inactive. For the same compound, the Potency result in [2], in assay [3], in assay [4], in assay [5], in assay [6] and in [7] was “inactive” each time. Moreover, the Potency entry in assay [8], in [13] and in [10] was “inactive” each time.
Take `COC(=O)[C@@]1(C)CCC[C@]2(C)c3cc(OC)ccc3CC[C@@H]12`: the compound was classed as inactive in assay [1], in [9], in assay [11] and in assay [12]. Besides, the Potency result in assay [2], in assay [3], in assay [4], in assay [5], in assay [6] and in [7] was “inactive” in each case. Also, the Potency result in assay [8] and in assay [10] was “inactive” in each case.
Take `C[C@H](c1cnc(N)[nH]1)c1ccc(O)c2[nH]cc(-c3cnc(-c4c[nH]c5ccccc45)c(=O)[nH]3)c12`: the compound was classed as inactive in assay [1], in assay [9] and in assay [12]. Besides, the Potency result in [2], in assay [3], in assay [4], in assay [5], in assay [6] and in assay [7] was “inactive” each time. For the same compound, the Potency result in [8], in assay [13] and in [10] was “inactive” in each case.
